Values joined by “and” are separate entries in the source; they are usually repeats but may differ in a detail not shown here. Equal entries are not always repeated. The panel holds about 83,000 compounds, 20% with a hit somewhere; the sample as a whole holds those more often.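 How to read the values: 0–100, growth inhibition (40 = 60% inhibited); 0, no net growth; -100 to 0, cell death (-40 = 40% of starting cells died; -100 = all dead).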 Active and inactive are the calls of the source. Rule for the calls: active = growth percent below 10; inactive = the rest.
System: MDA-MB-468 breast
Test: NCI-60 one-dose screen, 48 h (100 = growth as untreated, 0 = no growth, -100 = all killed)
Settings: 10 µM unless noted

Structure (SMILES)	growth
CCCCNc1cc(-c2cn[nH]c2-c2cc(C)cc(OC)c2)nc(-c2cccnc2)n1	78.4% (inactive)
O=C(CCCCCCC(=O)Nc1ccccc1)NO	12.1% (inactive)
Fc1cc(-c2ncc(-c3cc(F)c(F)c(F)c3)c(NC3CCCCCC3)n2)cc(F)c1F	99% (inactive)
CCOCCC(=O)O	99.2% (inactive)
Clc1ccc2c(NCCCN3CCN(c4nc(-n5ccnc5)nc5ccccc45)CC3)ccnc2c1	106% (inactive)
O=C(Cn1c2c(c3ccccc31)CCCC2)Nc1ccc(-c2nc3ccccc3s2)cc1	-19.5% (active)
Cc1ccc(NC2=CC(=O)C(=O)c3ccccc32)cc1	-12.4% (active)
Cc1nc([P+](c2ccccc2)(c2ccccc2)c2ccccc2)c(Sc2sc(-c3ccccc3)nc2[P+](c2ccccc2)(c2ccccc2)c2ccccc2)o1	-31.6% (active)
Cc1nc2ccccc2c(/C=C/c2ccccc2)c1C(=O)/C=C/c1ccccc1	35.6% (inactive)
CCc1ncnc2c1ccn2C(C)c1ccc(OC)c(F)c1 (stereo not given)	-1.21% (active)
CN1CCN(c2nc(-c3csc(-c4cccs4)n3)cc3ccccc23)CC1	20.3% (inactive)
O=C1/C(=C/c2ccc(Br)cc2)C=C(c2ccccc2)N1CCc1ccccc1	45% (inactive)
COc1c(B(O)O)cc(C)cc1-c1nc2ccc3[nH]ncc3c2c2c1CCCC2	28.2% (inactive)
O=c1oc2cc(OS(=O)(=O)c3ccccc3)c(Cl)cc2c2c1CCCCCC2	62.2% (inactive)
CN(C)CC1CCC(CN(C)C)C1=O (stereo not given)	108% (inactive)
COc1ccc(-c2nn(-c3ccc(NC(=O)c4ccc(Cl)c(C(F)(F)F)c4)cc3)cc2-c2ccncc2)cc1Cl	9.51% (active)
CSc1cccc(NC(=O)Nc2nc3c(C)cccc3s2)c1	84.6% (inactive)
O=C1CSC(c2ccc(O)cc2)N1c1nnc(Cn2cnnc2)o1 (stereo not given)	48% (inactive)

Structure (SMILES)	growth
O=C(/C(=C/c1ccc([N+](=O)[O-])cc1)SCc1ccc(F)cc1)c1ccc(Cl)cc1	76.4% (inactive)
CN1c2ccccc2Sc2cc(C=C(C#N)C#N)ccc21	-24.4% (active)
Cc1ccc(S(=O)(=O)N2CCc3ccc(O)c4c3C2Cc2ccc3c(c2-4)OCO3)cc1 (stereo not given)	1.75% (active)
O=[N+]([O-])c1ccc(O)c2ncccc12	30.6% (inactive) and 1.77% (active)
CN(C)c1ccc(C(=N)c2ccc(N(C)C)cc2)cc1	-45.5% (active) and -18.9% (active)
NC(=O)n1c(=O)n(-c2cccc(C(F)(F)F)c2)c(=O)c2cc(-c3ccc(F)cc3F)ccc21	-8.88% (active)
CCn1ccnc1C(=O)/C=C/c1ccc(CC(=O)Nc2ccc(F)cc2)cc1	-13.8% (active)
CCCNC(=O)Oc1ccc(/C(=C(/CC)Cc2ccccc2)c2ccc(OCCN(CC)CC)cc2)cc1	68.6% (inactive)
CN1CCN(CCCOc2cccc3nc(Nc4cc(Cl)cc(Cl)c4)ccc23)CC1	-52.6% (active)
Nc1nc2ccccc2c2c(=O)c3ccc(Cl)cc3sc12	3.53% (active)
CN1CCN(c2nc3scc(-c4ccccc4)c3c(=O)[nH]2)CC1	98.1% (inactive)
CCC(=O)Nc1nnc(Cc2ccc(OC)c(OC)c2)s1	-2.42% (active)
Cc1ccc(C(=O)Nc2ccc(CN3CCN(C)CC3)c(C(F)(F)F)c2)cc1C#Cc1cnc(N)c2ccc(C#N)cc12	34.9% (inactive)
O=c1c(-c2nc3ccccc3[nH]2)cc2ccccc2n1Cc1cn(Cc2ccccc2Cl)nn1	14.1% (inactive)
O=C1NC(=C(Cl)Cl)/C(=N/S(=O)(=O)N2CCCCC2CC2(C(F)(F)F)N=N2)N1 (stereo not given)	-44.8% (active)
Nc1c(C(=O)Nc2cccc(C(F)(F)F)c2)sc2nc3c(cc12)CCCCC3	-9.93% (active)
COCCCC/C(=N\OCCN)c1ccc(C(F)(F)F)cc1	101% (inactive)
